Shown are actives, neighbours in structure and some others; about 19% of the full set was active somewhere.
TDP1 inh – blocks human tyrosyl-DNA phosphodiesterase 1 | hit rate 0.28% among 350,000 | AID 485290 | recombinant TDP1, AlphaScreen DNA substrate cleavage | Potency, µM (titrated, usually from 130 µM), without a hit: top-dose activity change, negative = inhibition, actives largely listed as inhibitors | Q9NUW8; further: potency means the concentration at half of the fitted maximal effect; nearly all actives have a fitted effect of over 40% in size
Target sequence (Q9NUW8 whole entry, looked up): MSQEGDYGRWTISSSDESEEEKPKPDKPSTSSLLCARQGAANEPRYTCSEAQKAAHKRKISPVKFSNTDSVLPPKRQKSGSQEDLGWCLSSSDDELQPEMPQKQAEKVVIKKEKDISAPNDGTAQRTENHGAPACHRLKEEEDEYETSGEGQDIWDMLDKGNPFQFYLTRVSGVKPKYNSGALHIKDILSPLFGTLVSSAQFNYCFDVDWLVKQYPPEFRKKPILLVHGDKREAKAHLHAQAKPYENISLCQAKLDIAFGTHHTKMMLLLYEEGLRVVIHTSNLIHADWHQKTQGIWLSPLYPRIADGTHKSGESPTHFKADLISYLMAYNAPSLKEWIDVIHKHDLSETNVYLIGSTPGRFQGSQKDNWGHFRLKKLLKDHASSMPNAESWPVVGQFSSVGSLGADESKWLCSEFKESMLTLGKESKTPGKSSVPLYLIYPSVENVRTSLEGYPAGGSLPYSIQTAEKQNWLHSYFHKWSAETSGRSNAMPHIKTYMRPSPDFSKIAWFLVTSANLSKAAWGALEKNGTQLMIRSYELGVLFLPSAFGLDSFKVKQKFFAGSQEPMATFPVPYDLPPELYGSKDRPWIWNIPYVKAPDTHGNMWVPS
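Signal: AlphaScreen proximity between streptavidin donor and anti-FITC acceptor beads on intact substrate. Reaction: Tdp1 1 nM, substrate 15 nM final, 5 min RT after 15 min compound preincubation.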
IL1B secr inh – inflammasome signaling inhibition, IL-1 beta readout. hit rate 4.7% among 360,000. THP-1 LPS/ATP IL-1B secretion, AlphaLISA, 16 h; stronger effect = lower value. AID 743279. activity change, % at 57.5 µM; in the data active means activity change below about -50%; inconclusive means mostly about -30% to -49%
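THP-1 cells pretreated 1 hr with compounds (up to 57.5 uM final), then stimulated with LPS (250 ng/mL final) plus ATP (1.25 mM final); secreted IL-1B measured by AlphaLISA after 16 hr, decreased signal indicating inhibition.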
Giardia kill – Giardia lamblia killing. Giardia lamblia trophozoite viability. activity change, % at 7.66 µM, hits read low. hit rate 0.15% among 340,000; in the data active means activity change below about -80%; inconclusive means between about -30% and that limit;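 further: parasites exposed to compound for two days anaerobically before the ATP read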
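Luminescence from cellular ATP indicates surviving trophozoites (100 cells/well) following 48 hrs anaerobic compound treatment at 37 deg C; signal develops 15-30 min at room temperature.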
ELG1 repair inh – inhibitors of ELG1-dependent DNA repair in HEK293T cells; hit rate 2.3% among 330,000; Potency, µM (doses to about 46.1 µM), inactives show top-dose activity change, negative = inhibition, usual class: inhibitors; HEK293T ELG1-luciferase reporter, luminescence, 16 h; DNA damage induced by 5-fluorouridine; AID 504467; further: potency means the concentration at half of the fitted maximal effect; nearly all actives have a fitted effect of over 55% in size
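HEK293T cells expressing luciferase-tagged ELG1 (2,000/well) received 5-Fluorouridine plus compound or DMSO for 16 hr at 37 °C. Luciferase was read by ONE-Glo luminescence after 30 min at room temperature.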
DT40 TDP1 CPT – DT40-hTDP1 cell growth loss with CPT; chicken DT40 Tdp1-/-;hTDP1 cells + 20 nM CPT, ATP luminescence, 48 h; Potency, µM (titrated, usually from 46.2 µM), for inactives: at the highest dose activity change, negative = growth inhibition, most hits filed as inhibitors; hit rate 12% among 420,000; AID 686979; further: potency means the concentration at half of the fitted maximal effect; nearly all actives have a fitted effect of over 55% in size
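Chicken DT40 Tdp1-/- cells complemented with human TDP1, 400 cells/well, exposed to compounds plus 20 nM camptothecin for at least 48 h at 37 C; viability read as ATP content by CellTiter-Glo luminescence.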
TDP1 cell noCPT – qHTS for Inhibitors of human tyrosyl-DNA phosphodiesterase 1 (TDP1): qHTS in cells in absence of CPT | DT40 Tdp1-/- hTDP1 cells, no CPT, ATP luminescence, 48 h | Potency, µM (series often up to 46.2 µM), for the others: top-dose activity change, negative = growth inhibition, usual class: inhibitors | hit rate 15% among 420,000 | AID 686978, 2013; further: potency means the concentration at half of the fitted maximal effect; nearly all actives have a fitted effect of over 55% in size
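Camptothecin absent (DMSO only). Human TDP1-complemented DT40 knockout cells, 400 cells/well, 37 °C for minimum 48 hr; ATP measured via CellTiter-Glo, 30 min dark incubation, luminescence.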
* marks the source's active call; other numbers are inactive results; ? = inconclusive; · = no result given; ! = not confirmed by another sample; [ ] = remark or other dose. Unless noted, the call rests on the fitted dose curve; in most records, active means well fitted curve in the direction sought with a large enough effect; inconclusive means small, poorly fitted or top-dose-only effect, or another doubt; inactive means no such curve, though single readings can be large; an effect the other way counts as inactive or inconclusive. On the % scale 0 is the no-effect control and ±100 the full control effect.

SMILES	TDP1 inh	IL1B secr inh	Giardia kill	ELG1 repair inh	DT40 TDP1 CPT	TDP1 cell noCPT
Cc1ccccc1Nc1c(-c2cccnc2)nc2cccc(C)n12	3%	3	7	?	?	21µM*
Cc1cc(C(=O)N/N=C/c2cc(Br)cc(Br)c2OC(=O)c2cccc(F)c2)n[nH]1	5%	78	5	?	5.8µM*	5.8µM*
NC(c1csc(NC(=O)c2cccc(OC(F)(F)F)c2)n1)c1ccccc1Cl (stereo not given)	·	-12	·	·	4.1µM*	5.8µM*
O=c1oc2ccccc2c2c1nnn2CCO	8%	9	1	12%	-2%	6%
CCOc1ccc(CNC(=O)c2cc3c(=O)oc4ccc(C)cc4c3s2)cc1	5%	·	·	·	?	?
CC(C)(C)c1nnc(SCC(=O)Nc2ccc(N3CCCCC3)cc2)n1N	7%	3	-8	?	-24%	-12%
COc1ccc(S(=O)(=O)N(C)c2ccc(C(=O)NCc3ccccn3)cc2)cc1OC	3%	-4	4	-3%	-5%	-21%
CCOc1cccc2sc(=NC(=O)c3ccc(S(=O)(=O)N4CCOCC4)cc3)n(C)c12	2%	18	8	1%	15µM*!	21µM*!
Cc1cc(C)cc(C(=O)NCC(=O)OCC(=O)N2CCCC2)c1	·	-5	·	·	0%	6%
CN(C)C(CNC(=O)C1CCN(S(=O)(=O)c2cccc(Cl)c2Cl)CC1)c1ccccc1 (stereo not given)	·	?	-11	-1%	-23%	?
CC(=O)OC/C=C(\C)CC/C=C(\C)CC/C=C(\C)CC/C=C(\C)CC/C=C(\C)CC/C=C(\C)CC/C=C(\C)CC/C=C(\C)CCC=C(C)C	8%	·	·	·	10%	14%
C=C1CCC[C@]2(C)C[C@H]3OC(=O)C(CN(C)CC(OC)OC)[C@H]3CC12 (stereo not given in full)	·	-92*	7	0%	?	?
CC1CCCN(c2nc(NCc3ccco3)nc(N)c2[N+](=O)[O-])C1 (stereo not given)	6%	-12	-4	-25%	?	?
C=CCN1C(c2cccc(C(F)(F)F)c2)=CS/C1=C(\C#N)c1nnc(N2CCOCC2)n1-c1ccccc1	·	?	·	·	23µM*	?
CC[C@@]12CCCN3CCc4c(n(c5ccccc45)[C@](O)(C(=O)OC)C1)[C@H]32	-8%[56.1 µM]	·	·	·	6%	-1%
COC(=O)c1ccc(C23CC4(C2)[C@H](CN(Cc2ccc(C(F)(F)F)cc2)[C@@H]4c2ccccc2)C3c2ccccc2)cc1 (stereo not given in full)	13%	24	-14	-5%	7.3µM*	4.1µM*
CC(C(=O)NC1CCCCCC1)c1ccc([N+](=O)[O-])cc1 (stereo not given)	·	-17	-19	4%	9%	-23%
COc1ccc(CNCCC(c2ccc(C)cc2)c2ccco2)cc1 (stereo not given)	·	·	·	·	12µM*	7.3µM*
Cc1cccc(-n2c(SCC(=O)c3ccccc3)nnc2-c2ccc(Br)cc2)c1	5%	·	·	·	16µM*	18µM*
COc1cc(C(=O)NNC(=O)c2ccc(NC(C)=O)cc2)cc(OC)c1OC	3%	-8	7	-5%	-9%	-14%
Cc1cccc(NC(=S)N(CCN2CCOCC2)Cc2cc3cc4c(cc3[nH]c2=O)OCCO4)c1	7%	-28	28	?	?	16µM*
CC12CCC=CC1C(c1ccc(F)c(/C=C/c3ccccc3)c1)N(Cc1ccccc1)C2=O (stereo not given)	-4%	·	9	·	·	·
CCc1cccc2c(C(=O)C(NCCOC)c3ccccc3)c[nH]c12 (stereo not given)	0%	-23	-4	8%	?	12µM*
O=C1/C(=C/c2cccnc2)SC(=S)N1CC1CCCO1 (stereo not given)	1%	-103*	-2	11%	-4%	?
Oc1ccc(CNc2cccnc2)c2cccnc12	5%	·	·	·	·	·
SMILES	TDP1 inh	IL1B secr inh	Giardia kill	ELG1 repair inh	DT40 TDP1 CPT	TDP1 cell noCPT
Cc1cccc2cc(CN(CCCO)C(=O)Nc3ccccc3Cl)c(=O)[nH]c12	5%	-23	-5	?	?	-21%
CN1CCC(N(CCc2ccccc2)C(=O)CCC(=O)O)CC1	·	6	-9	4%	3%	-10%
CN(C)c1ccc(C(=O)/C=C/c2ccco2)cc1	0%	-101*	2	?	15µM*	?
O=C1CCCC=C1[C@H](O)CCCCBr	5%[21 µM]	·	·	·	·	·
CCOC(=O)/C=C/CCCC=O	8%	·	·	·	·	·
COc1cccc(CNC(=O)c2c(OC)cc(=O)n3c2CCN(C(=O)c2cc(C)ccc2C)CC3)c1	·	·	·	·	14%	-3%
COc1ccccc1NC(=O)CCc1c(C)nc2c(-c3ccc(F)cc3)c(C)nn2c1C	·	-2	-9	?	15µM*	?
COC(=O)c1c(-c2cccs2)csc1NC(=O)c1cccnc1	-2%	-65*	-2	?	16µM*	15µM*
Cc1ccc(S/C(=N/S(=O)(=O)c2ccc(Cl)cc2)c2ccccc2)cc1	-15%	·	-1	·	11µM*	10µM*
COC(=O)c1cccc(NC(=O)N(C)CCc2c(C)nn(C)c2C)c1	4%	·	·	·	0%	-3%
Cc1ccc(C(=O)N/C(=C\c2ccco2)C(=O)NCCN2CCOCC2)cc1	·	-1	13	15%	19%	-1%
N#CCOc1ccccc1CNC[C@H]1O[C@@H](n2cnc3c(=O)[nH]c(N)nc32)[C@H](O)[C@@H]1O	·	10	·	·	0%	-1%
Cc1cc(C)c(NC(=O)CN2C(=O)c3cccnc3Sc3ccccc32)c(C)c1	8%	·	·	·	?	-31%
COc1ccc(C(=O)CCC(=O)N2CCN(c3cccc(Cl)c3)CC2)cc1	·	-28	30	-27%	16µM*	23µM*
COc1cc([C@@H]2c3cc4c(cc3C(OC3OC5COC(C)OC5C(O)C3O)C3COC(=O)[C@@H]32)OCO4)cc(OC)c1O (stereo not given in full)	4%	·	·	·	0.19µM*	0.21µM*
COc1ccccc1Cc1c(-c2ccc(C#N)cc2)nc2c(C)cc(Br)cn12	·	8	·	·	?	?
CCN(CC)Cc1cc(Oc2ccc(O)c(CN(CC)CC)c2)ccc1O	·	-72*	·	·	21µM*	23µM*
O=C(Cn1c(NCCO)nc2ccccc21)Nc1cccc(S(=O)(=O)N2CCCC2)c1	1%	22	-3	?	?	10µM*
COc1cc2c(cc1OC)C(Cc1ccc(O)c(Oc3ccc(C[C@H]4c5cc(OC)c(OC)cc5CCN4C)cc3)c1)N(C)CC2 (stereo not given in full)	7%	·	·	?	·	·

High-throughput results (PubChem)
